Screening data as filed in PubChem BioAssay.
An excerpt weighted towards active compounds, which were near 4.3% of everything screened.
FGF22 binding = shifts melting point of recombinant human FGF22. Q9HCT0. recombinant FGF22 thermal shift, SYPRO orange fluorescence; percent of sucrose octasulfate shift, DMSO zero. activity (Tm shift, normalised), % at 9.99 µM. hit rate 1.5% among 340,000;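 active = mean Tm shift, scaled 0 neutral to 100 positive control, at about 1.3% or above, every replicate too, limit read from the data; inconclusive = no clear call, values can overlap the other calls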
Target sequence (Q9HCT0 whole entry, looked up): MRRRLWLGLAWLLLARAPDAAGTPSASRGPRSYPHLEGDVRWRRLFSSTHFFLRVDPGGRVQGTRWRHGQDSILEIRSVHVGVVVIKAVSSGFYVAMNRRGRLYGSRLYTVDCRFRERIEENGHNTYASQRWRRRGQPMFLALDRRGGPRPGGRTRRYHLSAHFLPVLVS
MITF TRPM1 HTS = MITF TRPM1 promoter activation in melanoma cells; SK-MEL-5 TRPM1-promoter luciferase, 24 h; % of positive control, neutral wells = 0; activation, % at 12.5 µM; hit rate 0.75% among 300,000; AID 588334;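 active = mean activation of at least 80% with every replicate also reaching 80%; inconclusive = mean reaches 80% but some replicate falls short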;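 also: 0% = neutral control wells and 100% = parthenolide positive control wells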
AF4-AF9 inh = MLL-AF4/AF9 protein interaction inhibition; P42568; AlphaScreen, biotin-AF4 peptide binding to FLAG-AF9; inhibition, % at 10 µM; hit rate 0.47% among 350,000;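 active = every replicate reaching a set inhibition limit, whatever the replicate mean, cut at about 25% in these data; inconclusive = mean inhibition reaches that limit but some replicates miss it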;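 also: 0% = plate neutral control median and 100% = total signal loss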
Wnt act = activators of Wnt/beta-catenin signaling | Wnt/beta-catenin reporter cell assay, activator, plate reader | activation, % at 9.35 µM | hit rate 1.2% among 300,000 | AID 743398; in the data active = activation above about 30%, passing the limit was not always enough; inconclusive = no clear call, values can overlap the other calls;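 also: 0% = neutral control wells and 100% = positive control wells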
SMARCA2 activ = activators of SMARCA2 function. MG213 cells, MMTV-luciferase reporter, dexamethasone, overnight. activation, % at 9.1 µM. hit rate 1% among 370,000. AID 652017; in the data active = activation above about 7.8%;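 also: 0% = vehicle wells and 100% = reference activator wells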
esBAF inh = SWI/SNF esBAF complex inhibition; mouse ES cells, Bmi1-luciferase knock-in reporter, 24 h; 100% = twice the neutral-well signal; reporter increase, % at 12.5 µM; hit rate 2% among 350,000; in the data active = activation above about 40%; inconclusive = no clear call, values can overlap the other calls;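 also: 0% = median of the plate's neutral control wells and 100% = double that signal; a rise in the Bmi1 reporter signal indicates esBAF inhibition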
Numbers without * were called inactive.

What do the screens show for `C[C@@H](NC(=O)C[C@H]1CC[C@@H](NC(=O)CN2CCOCC2)[C@@H](CO)O1)c1ccccc1`?
FGF22 binding: 0; AF4-AF9 inh: 2; esBAF inh: 6

How did O=[N+]([O-])c1ccc(/C([O-])=C(/C(=S)Nc2ccccc2F)[n+]2ccccc2)cc1 do in these assays?
FGF22 binding: 0; MITF TRPM1 HTS: 0; AF4-AF9 inh: -4; Wnt act: 4; SMARCA2 activ: 1; esBAF inh: 7

Results for Cc1ccc(NC(=O)NC(=O)CN2CCC(C(N)=O)CC2)c(C)c1 ?
FGF22 binding: 0; AF4-AF9 inh: -1; Wnt act: 30; SMARCA2 activ: 5; esBAF inh: 43*

What do the screens show for `O=C(OCc1nc2ccccc2s1)c1cccs1`?
SMARCA2 activ: 6; esBAF inh: 6

How did CC1=C(c2ccccc2)[N+](=O)C2(CCCCC2)N1[O-] do in these assays?
FGF22 binding: 43*; MITF TRPM1 HTS: 5; AF4-AF9 inh: 0; Wnt act: -3; SMARCA2 activ: -1; esBAF inh: -4

What do the screens show for `O=C(Nc1ccc2c(c1)OCO2)c1ccccn1`?
FGF22 binding: 0; MITF TRPM1 HTS: 58; AF4-AF9 inh: 1; Wnt act: 46*; SMARCA2 activ: 3; esBAF inh: 23

How did O=C(CCN1CCCCC1)NCC[C@H]1CC[C@@H](NC(=O)C2CC2)[C@@H](CO)O1 do in these assays?
FGF22 binding: 0; AF4-AF9 inh: -3; esBAF inh: -2

How did CC(C)OCCCn1c(=N)c(S(=O)(=O)c2ccccc2)cc2c(=O)n3ccccc3nc21 do in these assays?
FGF22 binding: 0; MITF TRPM1 HTS: 10; AF4-AF9 inh: 0; Wnt act: 0; SMARCA2 activ: -1; esBAF inh: -2

How did Cc1noc(C)c1NC(=O)Nc1ccc2c(c1)C(=O)N([C@H](C)CO)C[C@@H](C)[C@@H](CN(C)S(=O)(=O)c1ccccc1)OCCCC[C@H](C)O2 do in these assays?
AF4-AF9 inh: -2; esBAF inh: 1

How did CC(C)Oc1ccc(CNC(=O)Oc2ccccc2)cc1 do in these assays?
FGF22 binding: 0; MITF TRPM1 HTS: 92*; AF4-AF9 inh: -2; Wnt act: -1; SMARCA2 activ: 1; esBAF inh: -3

What do the screens show for `Cc1ccc(Cn2cc(/C=N/NC(=O)Cc3nnc(NC(=O)c4ccc(C)cc4)s3)c3ccccc32)cc1`?
FGF22 binding: 43*; MITF TRPM1 HTS: 3; AF4-AF9 inh: -1; Wnt act: 24; SMARCA2 activ: 1; esBAF inh: 0

Results for Cc1ccc2cc(CN(C(=O)c3ccco3)c3ccccc3)c(=O)[nH]c2c1 ?
MITF TRPM1 HTS: 6; SMARCA2 activ: 1; esBAF inh: 54*

What do the screens show for `Cn1cnc2cc(NCc3ccccc3Cl)ccc21`?
FGF22 binding: -1; MITF TRPM1 HTS: inconclusive; AF4-AF9 inh: 0; Wnt act: 14; SMARCA2 activ: 4; esBAF inh: 51*

What do the screens show for `O=C(NCCc1ccccc1)Nc1ccc(Cl)cc1`?
MITF TRPM1 HTS: 65; SMARCA2 activ: 1

How did COCCN(C(=O)c1ccco1)c1nc(-c2ccccc2)cs1 do in these assays?
FGF22 binding: 0; MITF TRPM1 HTS: 6; AF4-AF9 inh: -5; Wnt act: 1; SMARCA2 activ: 4; esBAF inh: 35

How did CCC(=O)N1[C@H](C#N)[C@@H](c2ccccc2-c2ccccc2)[C@H]1CO do in these assays?
AF4-AF9 inh: -3

How did C[C@@H]1CN([C@H](C)CO)S(=O)(=O)c2ccc(-c3ccc(F)cc3)cc2O[C@H]1CN(C)C(=O)Nc1ccccc1F do in these assays?
FGF22 binding: 0; AF4-AF9 inh: -1; esBAF inh: -8

How did O=C(c1ccc2ccccc2c1)N1CCN(Cc2ccccc2)CC1 do in these assays?
FGF22 binding: 0; MITF TRPM1 HTS: 60; AF4-AF9 inh: -1; Wnt act: 9; SMARCA2 activ: -1; esBAF inh: 69*

What do the screens show for `O=C(OCC(=O)N1CCc2ccccc2C1)c1cccs1`?
FGF22 binding: 0; MITF TRPM1 HTS: 16; AF4-AF9 inh: -3; Wnt act: 0; SMARCA2 activ: 0

What do the screens show for `COc1ccc(-c2cn3c(C)c(C(=O)Nc4cccc(C)n4)sc3n2)cc1`?
FGF22 binding: 0; MITF TRPM1 HTS: 13; AF4-AF9 inh: -15; Wnt act: -1; SMARCA2 activ: 3; esBAF inh: 55*

How did COc1ccc2c3c([nH]c2c1)[C@@H](CO)N(C(C)=O)CC31CCN(Cc2cc(-c3ccccc3)on2)CC1 do in these assays?
AF4-AF9 inh: 36*

What do the screens show for `COc1ccc(C#Cc2ccc3c(c2)[C@]2(C(=O)N3)[C@H](c3ccc(O)cc3)N3[C@H](c4ccccc4)[C@H](c4ccccc4)OC(=O)[C@H]3[C@@H]2C(=O)N2CCc3cc(OC)c(OC)cc3C2)cc1`?
FGF22 binding: 1; AF4-AF9 inh: 1

What do the screens show for `Cc1ccc2nc(C)/c(=N\O)c(C)nc2c1`?
MITF TRPM1 HTS: 24; SMARCA2 activ: 3; esBAF inh: 55*

Results for S=C(Nc1ccccc1Cl)N1CCC(c2ccccc2)C1 (stereo unspecified) ?
FGF22 binding: 41; MITF TRPM1 HTS: 39; AF4-AF9 inh: 1; Wnt act: 16; SMARCA2 activ: -2

What do the screens show for `Cc1ccc(SCCN2CCN(CCc3ccccc3)CCC2=O)cc1`?
FGF22 binding: 0; MITF TRPM1 HTS: 4; AF4-AF9 inh: -1; Wnt act: 1; SMARCA2 activ: 2; esBAF inh: 4

How did C[C@H]1CN([C@@H](C)CO)C(=O)c2cc(C#CC3CCCC3)cnc2O[C@@H]1CN(C)S(C)(=O)=O do in these assays?
FGF22 binding: 0; AF4-AF9 inh: -3; esBAF inh: -1

Results for Cc1nn(-c2ccccc2)c(Cl)c1/C=N/NC(=O)OC(C)(C)C ?
FGF22 binding: 0; MITF TRPM1 HTS: 57; AF4-AF9 inh: 3; Wnt act: 34*; SMARCA2 activ: 3

Results for CCOc1ccc(N(CC(=O)Nc2ccc(C)cc2)S(C)(=O)=O)cc1 ?
FGF22 binding: 0; MITF TRPM1 HTS: 66; AF4-AF9 inh: 2; Wnt act: 17; SMARCA2 activ: 1; esBAF inh: 80*

How did CN(C)CC#Cc1ccc([C@H]2[C@@H](CO)N3CCCCN(CC4CC4)C[C@H]23)cc1 do in these assays?
FGF22 binding: 0; AF4-AF9 inh: 26*

What do the screens show for `O=C(O)c1c2cc(Br)ccc2nc2[nH]c(=O)[nH]c(=O)c12`?
FGF22 binding: 43*; MITF TRPM1 HTS: -2; AF4-AF9 inh: -1; Wnt act: -4; SMARCA2 activ: 1; esBAF inh: -8

How did Cn1c2ccccc2c(=O)c2ccc(-c3ccc4c(c3)OCO4)cc21 do in these assays?
FGF22 binding: 0; MITF TRPM1 HTS: 84*; AF4-AF9 inh: 1; Wnt act: 41*; SMARCA2 activ: 6; esBAF inh: 49*

Results for COC(=O)N(C)C[C@H]1OCc2ccccc2-c2c(n(C)c3ccccc23)C(=O)N([C@@H](C)CO)C[C@H]1C ?
FGF22 binding: 0; AF4-AF9 inh: -4; esBAF inh: -4

How did Clc1ccccc1OCc1nnc(-c2ccccc2Br)o1 do in these assays?
MITF TRPM1 HTS: 99*; SMARCA2 activ: 4; esBAF inh: 115*
